The values below come from PubChem BioAssay.

As usually defined, the AC50 is the concentration giving half of the maximal activity seen. By IC50 is commonly meant the concentration needed to halve the response being measured. In general, viability refers to a read-out of living cells in per cent, often relative to untreated cells.

Inconclusive results are not listed. The source made the active and inactive calls.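 The calls were made as follows, unless noted: active = normalized viability below 100% at a tested concentration; inactive = the rest.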

A short description of test [1]: growth inhibition of DIPG glioma cells, dose response, cell-based, SU-DIPG-XVII, MIPE5.0, CellTiter-Glo, qHTS (AID 1347060; cut-off not given, nearly all actives have AC50 up to about 26 µM;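 as to AC50: cells exposed to compound for 48 hours before viability readout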). Conditions: SU-DIPG-XVII viability, CellTiter-Glo ATP luminescence.
A short description of test [2]: growth inhibition of DIPG glioma cells, dose response, cell-based, SU-DIPG-XIII, MIPE5.0, CellTiter-Glo, qHTS (AID 1347064; cut-off not given, nearly all actives have AC50 up to about 23 µM;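 as to AC50: cells exposed to compound for 48 hours before the viability read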). Particulars: SU-DIPG-XIII viability, CellTiter-Glo ATP luminescence. On the technique in general: Cellular ATP, detected with luciferase, serves as a proxy for viable cell number.
Test [3] is described as follows: viability loss in pontine glioma line – cell-based, SU-DIPG-XXV, MIPE5.0, CellTiter-Glo, qHTS, dose response (AID 1347065; cut-off not given, nearly all actives have AC50 up to about 26 µM;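 also: cells exposed to compound for 48 hours before ATP readout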). Particulars: CellTiter-Glo ATP luminescence.
A short description of test [4]: JHH-DIPG-1 glioma cell viability, MIPE5.0 library, CellTiter-Glo luminescence, qHTS (AID 1347067; cut-off not given, nearly all actives have AC50 up to about 26 µM;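 also: cells exposed to compound for 48 hours before readout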). Conditions: JHH-DIPG-1 glioma viability, CellTiter-Glo ATP luminescence.
Test [5] is described as follows: SU-DIPG-XXV glioma cell viability, MIPE5.0 library, qHTS (AID 1347068; cut-off not given, nearly all actives have IC50 up to about 30 µM;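 as to IC50: cells exposed to compound for 48 hours before viability readout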). (In general: qHTS replaces the single test concentration by a dilution series.)
Test [6] is described as follows: sensitizers of A549 cells to miR-34 induction, primary screen, imaging, A549 dox-inducible miR-34, nuclei and caspase counts (AID 1347080;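 active = compounds whose cell count with miR-34 switched on is under 0.7 times the count with it off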). Particulars: A549 miR-34 inducible, Hoechst nuclei count, 48 h.
The nature of test [7]: survival rescue of mitochondrial mutant cells in low glucose, primary screen, MELAS cybrids, Rieske KO mouse fibroblasts, CellTiter-Glo (AID 1508586;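 active = mean z-score across replicates of 1.96 or higher in either the MELAS or the Rieske mutant cell line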;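 also: z relative to plate mean and SD of compound and empty wells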).
Test [8] in a line: ovarian cancer cell viability with rucaparib, profiling panel, oncology-focused library, rucaparib conditional (AID 1508598). Conditions: patient-derived ovarian cancer cells, CellTiter-Glo viability, 144 h, stronger effect = lower value.
Where [9] appears, read: stronger effect = lower value, cell number ratio, induced over uninduced.
[10] abbreviates: measured here: relative caspase fold change +Dox/-Dox.
Where [11] appears, read: measured here: total cells with miR-34 induction, stronger effect = lower value.
Where [12] appears, read: measured here: total cells without miR-34 induction.
The mark [13] stands for this setting: MELAS cybrid survival, CellTiter-Glo 48 h, stronger effect = higher value.
Setting [14] is: Rieske KO mouse fibroblast survival, CellTiter-Glo 72 h.

Take `COc1cc(N2CCC(N)CC2)ccc1Nc1ncc(Cl)c(-c2c[nH]c3ccccc23)n1`: the AC50 is 0.525 µM (active) in test [1], 0.263 µM (active) in test [2], 0.209 µM (active) in test [3] and 0.525 µM (active) in test [4]. The IC50 in test [5] is 0.742 µM (active). The fold change in test [6] (setting [9]) is 0.915 (inactive); in test [6] (setting [10]), 0.405. Moreover, the results for the cell count in test [6] (setting [11]) and in test [6] (setting [12]) were 1920 and 2100, respectively. In addition, the z-score in test [7] (setting [13]) is 0.226 (inactive); in test [7] (setting [14]) it was -0.504.
On to `COc1nc(N)nc2c1ncn2C1OC(CO)C(O)C1O` (stereo unspecified), for which the molecule was called inactive in test [1], in test [2], in test [3], in test [4] and in test [5]. In addition, the fold change in test [6] (setting [9]) is 0.895 (inactive); in test [6] (setting [10]), 0.879. The cell count is 6660 in test [6] (setting [11]) and 7440 in test [6] (setting [12]). In addition, the z-score in test [7] (setting [13]) was -0.422 (inactive); in test [7] (setting [14]), -0.253.
For the molecule `C=CC(=O)Nc1cccc(Nc2nc(Nc3ccc(OCCOC)cc3)ncc2F)c1`, the AC50 was 2.35 µM (active) in test [1], 1.66 µM (active) in test [2], 2.09 µM (active) in test [3] and 3.72 µM (active) in test [4]. Further, the IC50 in test [5] is 3.32 µM (active). Further, the results for the fold change in test [6] (setting [9]) and in test [6] (setting [10]) were 0.943 (inactive) and 0.349, respectively. Further, the figures for the cell count in test [6] (setting [11]) and in test [6] (setting [12]) were 1800 and 1910, respectively. The z-score in test [7] (setting [13]) was 2.91 (active); in test [7] (setting [14]) it was -0.365.
As to `C=CC(=O)Nc1cc(Nc2nccc(-c3cn(C)c4ccccc34)n2)c(OC)cc1N(C)CCN(C)C`, the AC50 is 2.95 µM (active) in test [1], 7.42 µM (active) in test [2], 3.72 µM (active) in test [3] and 2.63 µM (active) in test [4]. Further, the IC50 in test [5] was 9.34 µM (active). Further, the fold change in test [6] (setting [9]) was 0.975 (inactive); in test [6] (setting [10]) it was 0.432. Besides, the results for the cell count in test [6] (setting [11]) and in test [6] (setting [12]) were 2760 and 2830, respectively. The results for the z-score in test [7] (setting [13]) and in test [7] (setting [14]) were -0.292 (inactive) and 1.23, respectively. Moreover, the viability in test [8] (at 0.000305 µM, OCI-C5x cells, with rucaparib 10 µM, 100% = cells with rucaparib alone) is 110% (inactive); in test [8] (at 0.000305 µM, OCI-C5x cells, without rucaparib), 114% (inactive); in test [8] (at 0.000305 µM, OCI-P5x cells, with rucaparib 20 µM, 100% = cells with rucaparib alone) it was 95.5% (active); in test [8] (at 0.000305 µM, OCI-P5x cells, without rucaparib), 94.3% (active); in test [8] (at 0.00122 µM, OCI-C5x cells, with rucaparib 10 µM, 100% = cells with rucaparib alone) it was 106% (inactive); in test [8] (at 0.00122 µM, OCI-C5x cells, without rucaparib), 108% (inactive). For the same molecule, the viability in test [8] (at 0.00122 µM, OCI-P5x cells, with rucaparib 20 µM, 100% = cells with rucaparib alone) is 103% (inactive); in test [8] (at 0.00122 µM, OCI-P5x cells, without rucaparib) it was 103% (inactive); in test [8] (at 0.00488 µM, OCI-C5x cells, with rucaparib 10 µM, 100% = cells with rucaparib alone) it was 120% (inactive); in test [8] (at 0.00488 µM, OCI-C5x cells, without rucaparib), 120% (inactive); in test [8] (at 0.00488 µM, OCI-P5x cells, with rucaparib 20 µM, 100% = cells with rucaparib alone), 103% (inactive); in test [8] (at 0.00488 µM, OCI-P5x cells, without rucaparib), 106% (inactive). Besides, the viability is 127% (inactive) in test [8] (at 0.0195 µM, OCI-C5x cells, with rucaparib 10 µM, 100% = cells with rucaparib alone); 118% (inactive) in test [8] (at 0.0195 µM, OCI-C5x cells, without rucaparib); 108% (inactive) in test [8] (at 0.0195 µM, OCI-P5x cells, with rucaparib 20 µM, 100% = cells with rucaparib alone); 106% (inactive) in test [8] (at 0.0195 µM, OCI-P5x cells, without rucaparib); 133% (inactive) in test [8] (at 0.0781 µM, OCI-C5x cells, with rucaparib 10 µM, 100% = cells with rucaparib alone); 132% (inactive) in test [8] (at 0.0781 µM, OCI-C5x cells, without rucaparib). In addition, the viability is 105% (inactive) in test [8] (at 0.0781 µM, OCI-P5x cells, with rucaparib 20 µM, 100% = cells with rucaparib alone); 107% (inactive) in test [8] (at 0.0781 µM, OCI-P5x cells, without rucaparib); 158% (inactive) in test [8] (at 0.313 µM, OCI-C5x cells, with rucaparib 10 µM, 100% = cells with rucaparib alone); 170% (inactive) in test [8] (at 0.313 µM, OCI-C5x cells, without rucaparib); 108% (inactive) in test [8] (at 0.313 µM, OCI-P5x cells, with rucaparib 20 µM, 100% = cells with rucaparib alone); 108% (inactive) in test [8] (at 0.313 µM, OCI-P5x cells, without rucaparib). The viability was 147% (inactive) in test [8] (at 1.25 µM, OCI-C5x cells, with rucaparib 10 µM, 100% = cells with rucaparib alone); 173% (inactive) in test [8] (at 1.25 µM, OCI-C5x cells, without rucaparib); 91.6% (active) in test [8] (at 1.25 µM, OCI-P5x cells, with rucaparib 20 µM, 100% = cells with rucaparib alone); 91.7% (active) in test [8] (at 1.25 µM, OCI-P5x cells, without rucaparib); 2.67% (active) in test [8] (at 5 µM, OCI-C5x cells, with rucaparib 10 µM, 100% = cells with rucaparib alone); 3.48% (active) in test [8] (at 5 µM, OCI-C5x cells, without rucaparib). For the same molecule, the viability is 8.99% (active) in test [8] (at 5 µM, OCI-P5x cells, with rucaparib 20 µM, 100% = cells with rucaparib alone) and 78.5% (active) in test [8] (at 5 µM, OCI-P5x cells, without rucaparib).
